This note sets out measurements from PubChem BioAssay (NCATS).

Assay [1] deals with Aldehyde dehydrogenase, mitochondrial (Homo sapiens) (UniProt P05091). In words: qHTS for Inhibitors of the Aldehyde Dehydrogenase Family (ALDH2) Confirmatory screens (AID 2061303; active = well fitted inhibition curve with a large enough effect; title and protocol of this record describe different tests; note: nearly all actives have a fitted effect of over 45% in size; note: potency is the fitted concentration of half-maximal effect). The following applies: ALDH inhibition qHTS; series mostly up to 45.4 µM. (qHTS replaces the single test concentration by a dilution series.)
A short description of assay [2]: qHTS for Inhibitors of the Aldehyde Dehydrogenase Family (ALDH1A2, ALDH1A3, ALDH2, ALDH3A1) (AID 2061307). For Potency: test system not described further here; potency is the fitted concentration of half-maximal effect. Note: nearly all actives have a fitted effect of over 50% in size. As to conditions: ALDH inhibition qHTS; series mostly up to 50.3 µM.
For assay [3], the target named is Aldehyde dehydrogenase, mitochondrial (Homo sapiens) (UniProt P05091). In words: qHTS for Inhibitors of the Aldehyde Dehydrogenase Family (ALDH2) Primary screen (AID 2061308). Note: nearly all actives have a fitted effect of over 55% in size. Note: potency is the fitted concentration of half-maximal effect. The following applies: ALDH2 enzyme inhibition qHTS, 1536-well; series mostly up to 56 µM.
The target in assay [4] is Retinaldehyde dehydrogenase 3 (Homo sapiens) (UniProt P47895). In words: qHTS for Inhibitors of the Aldehyde Dehydrogenase Family (ALDH1A3) Confirmatory screens (AID 2061311). Note: nearly all actives have a fitted effect of over 60% in size. Note: potency is the fitted concentration of half-maximal effect. As to conditions: ALDH inhibition qHTS; series mostly up to 46 µM.
Assay [5] deals with Retinal dehydrogenase 2 (Homo sapiens) (UniProt O94788). The experiment in a line: qHTS for Inhibitors of the Aldehyde Dehydrogenase Family (ALDH1A2) Confirmation screens (AID 2061314). Note: nearly all actives have a fitted effect of over 65% in size. Note: potency is the fitted concentration of half-maximal effect. As to conditions: ALDH1A2 enzyme inhibition qHTS confirmation; series mostly up to 45.9 µM.
Assay [6] has as its target Retinaldehyde dehydrogenase 3 (Homo sapiens) (UniProt P47895). In words: qHTS for Inhibitors of the Aldehyde Dehydrogenase Family (ALDH1A3) Primary screen (AID 2061315). The following applies: ALDH inhibition qHTS; series mostly up to 56 µM.
The target is the same in assay [7]. In words: qHTS for Inhibitors of the Aldehyde Dehydrogenase Family (ALDH1A3) Validation screen (AID 2061312). Note: nearly all actives have a fitted effect of over 45% in size. The following applies: ALDH1A3 enzyme inhibition qHTS validation, fluorescence; series mostly up to 84.7 µM.
Assay [8] deals with Aldehyde dehydrogenase 1A1 (Homo sapiens) (UniProt P00352). The experiment in a line: qHTS for Inhibitors of the Aldehyde Dehydrogenase Family (ALDH1A1) Confirmatory screens (AID 2061316). Note: nearly all actives have a fitted effect of over 65% in size. Note: potency is the fitted concentration of half-maximal effect. The following applies: ALDH inhibition qHTS; series mostly up to 47.3 µM.

Inconclusive results are not listed. The source made the active and inactive calls. Unless noted, calls come from the whole dose curve; as a rule, active = well fitted curve in the direction sought with a large enough effect; inconclusive = small, poorly fitted or top-dose-only effect, or another doubt; inactive = no such curve, though single readings can be large; an effect the other way counts as inactive or inconclusive.

For the compound `O=[S+]([O-])(NCc1nccs1)c1ccc(Nc2nc(-c3ccccc3)cs2)cc1`, the Potency result in assay [1], in assay [2], in assay [3], in assay [4], in assay [5] and in assay [6] was “inactive” in each case.
As for `CC(=O)Nc1sc2c(c1-c1cnn(C(C)=O)c1)CCNC2`, the Potency result in assay [1], in assay [2], in assay [3], in assay [4], in assay [5] and in assay [6] was “inactive” throughout.
Regarding `Cc1ccc(-c2nccc(=O)n2CC(=O)NCCc2ccccc2)cc1`, the Potency result in assay [1], in assay [2], in assay [3], in assay [4], in assay [5] and in assay [6] was “inactive” throughout.
Regarding `O=C(Nc1ccc(F)c(C(F)(F)F)c1)Nc1nnc(C2CCCCC2)s1`, the Potency entry in assay [1], in assay [2], in assay [4], in assay [5] and in assay [6] was “inactive” each time. In addition, the Potency in assay [3] is 8.91 µM (active).
With `COc1ccc(CN2C(=O)c3ccccc3NC2c2ccc(OC)c(COc3ccc(NC(C)=O)cc3)c2)cc1` (configuration not stated), the Potency in assay [1] is 17.8 µM (active); in assay [2] it was 7.94 µM (active); in assay [4] it was 2.24 µM (active); in assay [5], 6.34 µM (active). Also, the Potency entry in assay [3] and in assay [6] was “inactive” in each case.
Turning to `O=C(Nc1ccccc1Cl)c1cnc2ccc(C3CCNCC3)cn12`, the Potency result in assay [1], in assay [2], in assay [3], in assay [4], in assay [7] and in assay [5] was “inactive” in each case. Moreover, the Potency entry in assay [6] is “inactive”.
For the compound `Cc1ccc(CNc2ccc(N3CCNCC3=O)cc2)cc1`, the Potency entry in assay [1], in assay [2], in assay [3] and in assay [6] was “inactive” throughout. Also, the Potency was 14.2 µM (active) in assay [4] and 10.1 µM (active) in assay [5].
`C[C@H]1CO[C@@H]2Cn3cc(C(=O)NCc4ccc(F)cc4F)c(=O)c(O)c3C(=O)N12`: the Potency result in assay [1], in assay [2], in assay [3], in assay [4], in assay [7] and in assay [5] was “inactive” throughout. Moreover, the Potency entry in assay [6] and in assay [8] was “inactive” each time.
For `COc1ccc(C=O)cc1COc1ccc(NC(C)=O)cc1`, the Potency in assay [1] is 3.16 µM (active); in assay [2], 0.318 µM (active); in assay [4], 15.8 µM (active); in assay [5], 3.18 µM (active). In addition, the Potency result in assay [3] and in assay [6] was “inactive” each time.
On to `O=C(O)c1ccc2c(c1)C(=O)N([C@]1(C(=O)O)C[C@H]1c1ccccc1)C2=O`, for which the Potency result in assay [1], in assay [2], in assay [3], in assay [4], in assay [5] and in assay [6] was “inactive” in each case.
In the case of `Cn1nnnc1Sc1ncnc2scc(Br)c12`, the Potency entry in assay [1], in assay [2], in assay [3], in assay [4], in assay [5] and in assay [6] was “inactive” each time.
Turning to `Nc1ccc(S(=O)(=O)N2CCN(S(=O)(=O)c3c(F)cccc3F)CC2)cc1`, the Potency entry in assay [1], in assay [2], in assay [3], in assay [4], in assay [5] and in assay [6] was “inactive” in each case.
With `Cc1cc2occ(CN(C)CCN(C)Cc3cn(-c4cccc(C(F)(F)F)c4)c4ccccc34)c(=O)c2cc1C`, the Potency result in assay [1], in assay [2], in assay [3], in assay [4], in assay [7] and in assay [5] was “inactive” each time. Besides, the Potency entry in assay [6] was “inactive”. Moreover, in assay [8], the Potency is 10.1 µM (active).
As for `COc1cccc(C2c3c(ncn(CCCN4CCOCC4)c3=N)Oc3ccc4ccccc4c32)c1` (configuration not stated), the Potency entry in assay [1], in assay [2], in assay [3], in assay [4], in assay [5] and in assay [6] was “inactive” in each case. For the same compound, in assay [8], the Potency entry is “inactive”.
Regarding `Cc1cc(NC(=O)c2ccc([S+](=O)([O-])NCc3ccc(Cl)c(Cl)c3)cc2)no1`, the Potency entry in assay [1], in assay [2], in assay [3], in assay [4], in assay [5] and in assay [6] was “inactive” in each case. Also, the Potency entry in assay [8] was “inactive”.
Turning to `COc1ccc(N2Cc3cccc(C(=O)O)c3C2=O)c(OC)c1`, the Potency entry in assay [1], in assay [2], in assay [3], in assay [4], in assay [5] and in assay [6] was “inactive” each time. For the same compound, in assay [8], the Potency result is “inactive”.
As for `O=C(NC1CCCc2c1cnn2-c1ccc(F)cc1F)c1ccccn1` (configuration not stated), the Potency entry in assay [1], in assay [2], in assay [3], in assay [4], in assay [5] and in assay [6] was “inactive” in each case. Also, the Potency result in assay [8] was “inactive”.
As to `Cc1ccc2nc(-c3ccccn3)c(Nc3ccccc3C)n2c1`, the Potency result in assay [1], in assay [2], in assay [3], in assay [4], in assay [5] and in assay [6] was “inactive” in each case. The Potency result in assay [8] is “inactive”.
For `CC(C)(C)OC(=O)N1CCN(c2ccc(NCc3cnc(-c4ccc(C#N)cc4)o3)cc2)CC1`, the Potency in assay [1] was 0.4 µM (active); in assay [2], 0.252 µM (active); in assay [3] it was 0.316 µM (active). Further, the Potency entry in assay [4], in assay [5], in assay [6] and in assay [8] was “inactive” throughout.
Regarding `Fc1ccc(CSc2nc3ncc(Br)cc3[nH]2)cc1`, the Potency result in assay [1], in assay [2], in assay [3], in assay [4], in assay [5] and in assay [6] was “inactive” in each case. Further, the Potency entry in assay [8] was “inactive”.
With `COc1ccc(-c2csc(N3CCC(C(N)=O)CC3)n2)cc1`, the Potency result in assay [1], in assay [2], in assay [3], in assay [4], in assay [5] and in assay [6] was “inactive” each time. Moreover, in assay [8], the Potency entry is “inactive”.
Turning to `CCc1nnc(-c2cnn(C)c2N)n1CCCn1ccnc1`, the Potency entry in assay [1], in assay [2], in assay [3], in assay [4], in assay [5] and in assay [6] was “inactive” throughout. For the same compound, in assay [8], the Potency result is “inactive”.
On to `Cc1cccc(OC2=NS(=O)(=O)c3ccccc32)c1`, for which the Potency entry in assay [1], in assay [2], in assay [3], in assay [4], in assay [5] and in assay [6] was “inactive” throughout. Also, the Potency result in assay [8] is “inactive”.
Turning to `FC(F)(F)c1cc(N2CCN(C(=S)Nc3cc(Cl)ccn3)CC2)cc(C(F)(F)F)c1`, the Potency result in assay [1], in assay [2], in assay [3], in assay [4], in assay [5] and in assay [6] was “inactive” in each case. The Potency in assay [8] was 22.5 µM (active).
With `Cc1noc(C)c1-c1csc(N2CCC(C(N)=O)CC2)n1`, the Potency result in assay [1], in assay [2], in assay [3], in assay [4], in assay [5] and in assay [6] was “inactive” each time. For the same compound, in assay [8], the Potency result is “inactive”.
